From PubChem
Sampled rows, rich in hits. Any-hit rate of the full collection: about 1.6%.
Rev-erbA mod: modulators of human Rev-erb alpha DNA binding; Rev-erbα–FITC-DNA binding, fluorescence polarization, 90 min; activity, % at 10 µM; actives 0.79% (n = 370,000);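 active means activity above about 14%, limit read from the data; passing the limit was not always enough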
NPR2 activator: GC-B (human) receptor activation; P20594; HEK293-GC-B cells, CNP EC30, cGMP TR-FRET; 0% at EC30 CNP, 100% saturating CNP; activation, % at 10 µM; actives 0.11% (n = 370,000);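 active means activation at 10 µM reaching about 35% in either raw or pattern-adjusted values, limit read from the data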
GC-A act: GC-A (human) enzyme activation. P16066. HEK293 GC-A cells, cGMP TR-FRET, EC30 ANP; 0% at EC30 ANP, 100% saturating ANP. activation, % at 10 µM. actives 0.14% (n = 370,000); in the data active means activation above about 40%
Target sequence (P16066 whole entry, looked up): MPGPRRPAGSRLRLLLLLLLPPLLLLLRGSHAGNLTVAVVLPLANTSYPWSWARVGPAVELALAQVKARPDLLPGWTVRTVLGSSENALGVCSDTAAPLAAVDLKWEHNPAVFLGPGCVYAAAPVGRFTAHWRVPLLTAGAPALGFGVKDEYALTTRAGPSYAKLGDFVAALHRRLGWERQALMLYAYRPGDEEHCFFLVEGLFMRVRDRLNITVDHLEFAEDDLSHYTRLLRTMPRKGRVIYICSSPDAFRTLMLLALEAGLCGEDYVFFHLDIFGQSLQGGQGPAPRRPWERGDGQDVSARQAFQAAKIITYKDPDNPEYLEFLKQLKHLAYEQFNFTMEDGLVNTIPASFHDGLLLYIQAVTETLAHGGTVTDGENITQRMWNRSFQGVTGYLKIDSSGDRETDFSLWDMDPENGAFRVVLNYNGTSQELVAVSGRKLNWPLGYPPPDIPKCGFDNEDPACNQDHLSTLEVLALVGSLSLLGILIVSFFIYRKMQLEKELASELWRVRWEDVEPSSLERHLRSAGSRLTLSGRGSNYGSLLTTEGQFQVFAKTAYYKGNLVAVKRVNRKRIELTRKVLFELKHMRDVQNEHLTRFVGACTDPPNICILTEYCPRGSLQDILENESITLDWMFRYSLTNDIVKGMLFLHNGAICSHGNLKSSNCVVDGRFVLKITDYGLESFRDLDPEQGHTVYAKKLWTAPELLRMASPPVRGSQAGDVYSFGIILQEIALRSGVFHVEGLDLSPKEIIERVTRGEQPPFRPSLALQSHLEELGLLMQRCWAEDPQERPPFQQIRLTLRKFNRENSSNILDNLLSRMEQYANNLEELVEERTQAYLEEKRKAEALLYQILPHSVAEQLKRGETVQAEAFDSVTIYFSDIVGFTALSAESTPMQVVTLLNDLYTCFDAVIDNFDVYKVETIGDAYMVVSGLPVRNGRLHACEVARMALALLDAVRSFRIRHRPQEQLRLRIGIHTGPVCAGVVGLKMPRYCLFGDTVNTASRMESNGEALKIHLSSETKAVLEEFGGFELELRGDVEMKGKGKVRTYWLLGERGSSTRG
V-ATPase pHluor: yeast V-ATPase proton transport regulation by pHLuorin | S. cerevisiae, pHLuorin cytosolic pH fluorescence | response, % at 10 µM | actives 0.37% (n = 350,000) | AID 504577; in the data active means response mostly above about 7.3%, no sharp cut-off; inactive means mostly below about 5.4%; further: actives read high
PG9 binder: PG9 antibody binding by small molecule; TR-FRET gp120-PG9 antibody binding; inhibition, % at 6.7 µM; actives 0.43% (n = 360,000); in the data active means inhibition above about 8.5%
NR1D1 mod conf: confirmation of modulators of human Rev-erb alpha DNA binding. activation, % at 25 µM. shares compounds with Rev-erbA mod. actives 61% (n = 3,000). Rev-erb alpha FITC-DNA binding, fluorescence polarization, 90 min;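 active means activation at or above a set limit, or at least 3 SD above the negative control mean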
RORg DNA counter: affects RORgamma DNA binding in a Rev-erb alpha counter-screen | shares compounds with Rev-erbA mod | purified RORgamma protein-FITC-DNA binding, fluorescence polarization | IC50, µM | actives 8% (n = 910) | AID 1259320;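 active means Compounds whose fitted half-maximal concentration for disrupting protein-DNA binding is below 10 micromolar; the record names Rev-erb in its text, so the target is in doubt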
Each line names hits and unclear results; the compound was inactive in the other large screens (follow-up assays come after a bar, where shown).

CCOC(=O)N1CCN(C(=O)C[C@H]2C[C@@]3(C(=O)OC)C(=C[C@H](C(C)C)O[C@@H]3C3CC3)N(CCC3=CCCCC3)C2=O)CC1	none (no result: V-ATPase pHluor, PG9 binder)
N#C/C(=N\Nc1ccc([N+](=O)[O-])cc1)C(N)=S	Rev-erbA mod 35 | NR1D1 mod conf 29
N#Cc1c(NC(=O)CSc2nc3c(c(C(F)(F)F)n2)CCc2ccccc2-3)sc2c1CCCC2	Rev-erbA mod 40.1 | NR1D1 mod conf 23.5
COc1ccc(-n2c(SCC(=O)Nc3ccc4c(c3)OCCO4)nnc2-c2ccccc2)cc1	none (no result: V-ATPase pHluor, PG9 binder)
CCN(C(=O)c1ccco1)c1nnc(-c2ccc(OC)cc2)s1	Rev-erbA mod 25 | NR1D1 mod conf inactive
Cc1cc2cc(C)c(NCCNC(=O)c3ccccc3F)nc2cc1C	none
COc1ccc(-n2cc(COC(=O)NCCc3ccccc3)nn2)cc1	none (no result: V-ATPase pHluor, PG9 binder)
COCCCn1c(C(=O)N2CCOCC2)cc2c(=O)n3cccc(C)c3nc21	none
Cc1ccc(C)c(N2CCN(S(=O)(=O)c3ccc(-c4ccc(=O)[nH]n4)o3)CC2)c1	Rev-erbA mod 33 | NR1D1 mod conf inactive
CSC1=C(C#N)C(c2ccccc2C)C(C#N)=C(N)N1 (stereo unspecified)	Rev-erbA mod 27 | NR1D1 mod conf inactive
CC(NS(=O)(=O)c1cccc(Cl)c1)C(=O)Nc1ccc(-c2nc3ccccc3s2)cc1 (stereo unspecified)	Rev-erbA mod 30 | NR1D1 mod conf inactive
c1nc(NCC2CCCC2)c2cc(-c3ccc4c(c3)OCO4)ccc2n1	none (no result: V-ATPase pHluor, PG9 binder)
CCOC(=O)N1CCN(C(=O)C[C@H]2C[C@@]3(C(=O)OC)C(=C[C@H](C4CCCC4)O[C@@H]3C)N(CCC3=CCCCC3)C2=O)CC1	none (no result: V-ATPase pHluor, PG9 binder)
CC(C)n1nnnc1C1(C)CCSCC(=O)N1Cc1cccc(C(F)(F)F)c1 (stereo unspecified)	none (no result: V-ATPase pHluor, PG9 binder)
C=CCn1cnc2sc(C(=O)Nc3ccccc3OC)c(C)c2c1=O	none
CCCSc1nc(SCC(=O)NCc2ccccc2)c2c3c(sc2n1)COC(C)(C)C3	Rev-erbA mod 45 | NR1D1 mod conf inactive
COC(=O)[C@]12C[C@H](CC(=O)N3CCCCC3)C(=O)N(Cc3ccco3)C1=C[C@H](COCc1ccccc1)O[C@@H]2C	none (no result: V-ATPase pHluor, PG9 binder)
CCC(C(=O)Nc1nnc(-c2ccco2)s1)c1ccccc1 (stereo unspecified)	Rev-erbA mod 15 | NR1D1 mod conf inactive
COC(=O)[C@]12C[C@H](CC(=O)NCc3cccs3)C(=O)N(Cc3ccco3)C1=C[C@H](C1CCCC1)O[C@@H]2C	none (no result: V-ATPase pHluor, PG9 binder)
COc1ccc(-n2c(COc3ccccc3)nnc2SCC(=O)Nc2ccc3c(c2)OCCO3)cc1	none (no result: V-ATPase pHluor, PG9 binder)
Cc1cccc(CCNc2nc3ccccc3n3nnnc23)c1	Rev-erbA mod 44 | NR1D1 mod conf inactive
Cc1ccc(OCCC(=O)OCC(=O)NC(=O)NCc2ccccc2)cc1	Rev-erbA mod 17 | NR1D1 mod conf inactive
CCOC(=O)c1cc2c(nc1NC(=S)NCc1ccccc1)CCCC2	Rev-erbA mod 38 | NR1D1 mod conf 23
C(=N\N1CCN(Cc2ccccc2)CC1)/c1ccccc1	none
COc1ccc(CN2CCN(c3cc(C)nc4c5c(C)cc(C)nc5nn34)CC2)cc1F	none
CC(=O)[C@@]1(O)Cc2c(O)c3c(c(O)c2[C@H](O[C@H]2C[C@H](N)[C@H](O)[C@H](C)O2)C1)C(=O)c1ccccc1C3=O	Rev-erbA mod 24 (no result: V-ATPase pHluor) | NR1D1 mod conf 11
COc1ccc(CNC(=O)c2c(O)c3cc(OC)c(OC)cc3[nH]c2=O)cc1OC	none
N#Cc1cc2c(nc1SCC(=O)Nc1sc3c(c1C#N)CCC3)CCCCCC2	none
CO[C@H]1C[C@H](O[C@H]2[C@H](C)[C@@H](OC3O[C@H](C)C[C@H](N(C)C)[C@H]3OC(C)=O)[C@@H](C)C[C@]3(CO3)C(=O)[C@H](C)[C@@H](OC(C)=O)[C@@H](C)[C@@H](C)OC(=O)[C@@H]2C)O[C@@H](C)[C@@H]1OC(C)=O (stereo partly specified)	none (no result: NPR2 activator, GC-A act, V-ATPase pHluor, PG9 binder)
COC(=O)[C@]1(C)CCC[C@@]2(C)C3CC[C@@]4(C)C[C@]3(CCC21)CC4=NO (stereo partly specified)	Rev-erbA mod 17 | NR1D1 mod conf inactive
COC(=O)[C@]12C[C@H](CC(=O)NCCCN3CCCC3=O)C(=O)N(Cc3ccco3)C1=C[C@H](C1CCCC1)O[C@@H]2C	none (no result: V-ATPase pHluor, PG9 binder)
C=CCn1c(O)c(N=Nc2ccccc2)c2ccccc21	none
CCn1c2ccccc2c2cc(C3C(C#N)=C(C)NC(C)=C3C#N)ccc21	Rev-erbA mod 102 | NR1D1 mod conf 63 | RORg DNA counter inactive
Clc1cccc2sc(-c3nnc(-c4ccccc4)o3)c(Cl)c12	Rev-erbA mod 38 | NR1D1 mod conf 31
COc1ccc(-c2cc(C(=O)OCC(=O)c3c(N)n(C)c(=O)n(C)c3=O)c3ccccc3n2)cc1	Rev-erbA mod 30 | NR1D1 mod conf 19
O=C(COc1ccc(/C=N/NC(=O)c2cc3ccccc3o2)cc1Br)Nc1ccccc1	Rev-erbA mod 19 | NR1D1 mod conf 26
CC(=O)Nc1cccc(NC(=O)CSc2nnc3ccc(-c4ccccn4)nn23)c1	none
O=S(Cc1cc(Sc2ccccc2)nc(-c2ccccc2)n1)c1ccccc1 (stereo unspecified)	Rev-erbA mod 25 | NR1D1 mod conf inactive
O=C(CSc1nnc(-c2ccccc2F)o1)N1CCCC1	none
CC(C)c1cc(=O)oc2c3c4c(cc12)CCCN4CCC3	none
O=C(Nc1nnc(-c2ccc(Br)cc2)o1)c1cccc(N2C(=O)CCC2=O)c1	Rev-erbA mod 18 | NR1D1 mod conf inactive
CN(C)c1ccc(N=C/C=C2/N(C)c3ccccc3C2(C)C)cc1	Rev-erbA mod 25 | NR1D1 mod conf inactive
N#CCC[C@@H]1CC[C@]2(CCCN(C(=O)c3cccnc3)C2)O1	none (no result: V-ATPase pHluor, PG9 binder)
CCN(CC)C(=O)CSc1nnc2nnc3cc(OC)ccc3n12	Rev-erbA mod 21 | NR1D1 mod conf inactive
CO[C@@]12[C@@H]3N[C@H]3CN1C1=C(C(=O)C(N)=C(C)C1=O)[C@@H]2COC(N)=O	none (no result: NPR2 activator, GC-A act, V-ATPase pHluor, PG9 binder)
Cc1ccc(CN2CCCN(Cc3c(F)cccc3Cl)S2(=O)=O)cc1	none
Cc1ccc2nc(-c3cccc(Br)c3)cc(C(=O)NCC3CCCO3)c2c1 (stereo unspecified)	Rev-erbA mod 24 | NR1D1 mod conf inactive
COc1ccc(C(=O)CSc2nnc(-c3cc(C)cc(C)c3)o2)cc1	none
COc1ccc(OC)c2c1sc(=NC(=O)C1COc3ccccc3O1)n2C (stereo unspecified)	Rev-erbA mod 29.0 | NR1D1 mod conf 20.5
CN1CCN(S(=O)(=O)c2ccc(C#N)cc2)C(c2ccccc2)C1 (stereo unspecified)	none
COc1ccccc1CNC(=O)NCCCN1CCN(c2ccc(F)cc2)CC1	none (no result: V-ATPase pHluor, PG9 binder)
Cc1ccc2nc(-c3ccc(NC(=O)CSc4nnc(-c5cc(C)[nH]n5)n4N)cc3)sc2c1	none (no result: V-ATPase pHluor, PG9 binder)
CCOC(=O)[C@]12CCCC=C1N(CCCOC)C(=O)[C@@H]2CC(=O)N1CCCCC1	none (no result: V-ATPase pHluor, PG9 binder)
O=C1CCCC(O)=C1C=Nc1ccc2c(c1)oc1ccccc12	Rev-erbA mod 30 | NR1D1 mod conf 28
